Screens: PubChem, Sanford-Burnham Center for Chemical Genomics
This is a sample that favours compounds with a hit; in the whole collection about 1.8% have one here.
SUMO HTRF inh = inhibitors of human SUMOylation (UBC9). P63279. HTRF SUMOylation assay, SAE1/SAE2 + UBC9, in vitro. inhibition, % at 35 µM. 290,000 tested, 0.36% active; in the data active = inhibition above about 50%, passing the limit was not always enough
p-CIP stab down = lowers stability of the mouse p/CIP coactivator protein; AID 1984; decrease of EGFP signal, % at 10 µM; 290,000 tested, 0.01% active; F442A p/CIP-EGFP cells, EGFP fluorescence, 16 h; Q05BA5;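 active = EGFP signal decrease of at least 30% at 10 µM or well 3 SD below plate mean, unless failing retest; inactive = the rest, including hits failing retest or dose response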
Target sequence (Q05BA5 1-1403): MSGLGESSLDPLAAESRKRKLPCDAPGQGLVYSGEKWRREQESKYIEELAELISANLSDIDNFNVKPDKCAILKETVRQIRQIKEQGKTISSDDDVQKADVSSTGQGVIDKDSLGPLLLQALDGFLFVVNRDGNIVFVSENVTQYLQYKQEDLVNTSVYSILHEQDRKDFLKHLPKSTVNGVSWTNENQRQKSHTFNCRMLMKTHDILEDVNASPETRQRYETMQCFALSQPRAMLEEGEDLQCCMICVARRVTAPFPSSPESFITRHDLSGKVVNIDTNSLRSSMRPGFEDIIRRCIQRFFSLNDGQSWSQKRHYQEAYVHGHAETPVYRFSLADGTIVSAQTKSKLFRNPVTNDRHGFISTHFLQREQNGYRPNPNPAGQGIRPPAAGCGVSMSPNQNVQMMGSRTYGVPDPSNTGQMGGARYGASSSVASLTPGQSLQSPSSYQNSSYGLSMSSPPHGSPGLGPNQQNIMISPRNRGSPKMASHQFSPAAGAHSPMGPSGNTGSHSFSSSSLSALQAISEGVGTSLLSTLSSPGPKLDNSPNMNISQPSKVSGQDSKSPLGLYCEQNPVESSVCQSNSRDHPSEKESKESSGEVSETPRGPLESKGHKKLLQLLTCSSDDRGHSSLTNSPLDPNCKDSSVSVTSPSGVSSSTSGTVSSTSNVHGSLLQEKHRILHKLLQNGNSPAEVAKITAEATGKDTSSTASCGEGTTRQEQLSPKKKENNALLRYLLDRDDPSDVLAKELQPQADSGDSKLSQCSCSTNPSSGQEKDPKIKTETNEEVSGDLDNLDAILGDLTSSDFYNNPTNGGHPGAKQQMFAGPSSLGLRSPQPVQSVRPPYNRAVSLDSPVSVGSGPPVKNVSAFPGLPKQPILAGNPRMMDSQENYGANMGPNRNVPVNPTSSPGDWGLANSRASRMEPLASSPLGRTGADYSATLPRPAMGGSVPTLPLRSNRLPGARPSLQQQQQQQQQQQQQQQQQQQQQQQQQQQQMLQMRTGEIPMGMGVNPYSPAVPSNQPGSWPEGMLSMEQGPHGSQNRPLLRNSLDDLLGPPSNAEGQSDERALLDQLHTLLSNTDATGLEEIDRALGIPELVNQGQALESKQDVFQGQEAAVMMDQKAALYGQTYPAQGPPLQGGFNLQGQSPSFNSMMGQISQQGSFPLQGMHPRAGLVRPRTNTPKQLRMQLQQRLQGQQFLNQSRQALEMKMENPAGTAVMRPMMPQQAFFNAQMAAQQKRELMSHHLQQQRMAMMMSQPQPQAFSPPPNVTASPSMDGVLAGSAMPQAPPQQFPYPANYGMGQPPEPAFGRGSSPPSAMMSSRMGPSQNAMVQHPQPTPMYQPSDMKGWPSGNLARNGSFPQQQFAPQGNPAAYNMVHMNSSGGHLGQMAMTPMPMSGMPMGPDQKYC
PHOSPHO1 block = blocks human PHOSPHO1 phosphatase activity. 290,000 tested, 1.1% active. inhibition, % at 13.3 µM. recombinant PHOSPHO1, absorbance phosphatase assay; in the data active = inhibition above about 60%
NadD block = inhibitors of Staphylococcus aureus NadD; purified NadD enzyme, colorimetric absorbance read-out; inhibition, % at 20 µM; 360,000 tested, 0.78% active; in the data active = inhibition above about 26%
Active calls of the source: *.

How did O=S(=O)(Nc1cccc(-c2ccc(N3CCCCCC3)nn2)c1)c1ccccc1F do in these assays?
SUMO HTRF inh: 4; p-CIP stab down: 8; PHOSPHO1 block: 28; NadD block: 12

How did Cc1ccc(C)n1-c1sc2c(c1C#N)CCCC2 do in these assays?
SUMO HTRF inh: 1; p-CIP stab down: -4; PHOSPHO1 block: 2; NadD block: 0

How did COc1ccc(/C=C(/NC(=O)c2ccc(C)cc2)C(=O)NCc2ccncc2)cc1 do in these assays?
p-CIP stab down: -6; PHOSPHO1 block: 70*; NadD block: 0

How did O=C(Nc1ccc(NC(=O)C2CCCCC2)nc1)c1ccccn1 do in these assays?
SUMO HTRF inh: -3; p-CIP stab down: -19; PHOSPHO1 block: 63*; NadD block: 0

Results for CC(N=C1CC(C)(C)CC(=O)/C1=C(/O)CCCN1C(=O)c2ccccc2C1=O)C(=O)O (centres undefined) ?
SUMO HTRF inh: 3; p-CIP stab down: 13; PHOSPHO1 block: 5; NadD block: -5

How did O=C(CSc1nnc(C2CC2)n1Cc1ccccc1)c1cc2ccccc2o1 do in these assays?
SUMO HTRF inh: 17; p-CIP stab down: -7; PHOSPHO1 block: 97*; NadD block: 11

What do the screens show for `COc1ccc(-c2nnc3sc(-c4ccco4)nn23)cc1OC`?
SUMO HTRF inh: 16; p-CIP stab down: -10; PHOSPHO1 block: -23; NadD block: 3

What do the screens show for `COc1ccc(NC(=O)CSc2nccn2-c2cccc(OC)c2)cc1`?
SUMO HTRF inh: 25; p-CIP stab down: -19; PHOSPHO1 block: 72*; NadD block: -1

Results for COc1cc(C)c(/C=C(\C#N)C(=O)Nc2ccc(C)cc2)cc1C(C)C ?
SUMO HTRF inh: -1; p-CIP stab down: -5; PHOSPHO1 block: 12; NadD block: 1

What do the screens show for `CCN(CC(=O)Nc1ccc(OC)cc1)C(=O)C1CC(=O)N(Cc2ccccc2)C1` (centres undefined)?
NadD block: 0

Results for COc1ccc(C2C(C(=O)c3cccs3)=C(O)C(=O)N2c2nncs2)cc1 (centres undefined) ?
SUMO HTRF inh: 16; p-CIP stab down: -8; PHOSPHO1 block: 71*; NadD block: 1

Results for COc1ccc(NC(=O)CSc2nnc(-c3ccccc3)n2N)cc1 ?
SUMO HTRF inh: 10; p-CIP stab down: 1; PHOSPHO1 block: -1; NadD block: 5

What do the screens show for `CCc1nc2c(OCC(=O)N3CCOCC3)cccn2c1N(C)C(=O)COc1ccccc1`?
NadD block: 1

How did CCCC1=NN2C(=N)/C(=C\c3ccc(SCc4ccco4)o3)C(=O)N=C2S1 do in these assays?
SUMO HTRF inh: 40; p-CIP stab down: -53; PHOSPHO1 block: 89*; NadD block: 26

How did Cc1ccc(NC(=S)N/N=C2\CC3CC=CC23)c(C)c1 (centres undefined) do in these assays?
SUMO HTRF inh: -29; p-CIP stab down: 6; PHOSPHO1 block: 65*; NadD block: 11

Results for Cc1cc(C(=O)CSc2nnc(N)s2)c(C)n1Cc1ccco1 ?
SUMO HTRF inh: 11; p-CIP stab down: -14; PHOSPHO1 block: -10; NadD block: -5

How did C[C@H](CO)N1C[C@H](C)[C@@H](CN(C)S(=O)(=O)c2cn(C)cn2)OCc2cn(nn2)CCCC1=O do in these assays?
NadD block: 0

Results for COC(=O)c1cc2occc2n1Cc1ccc(Cl)cc1 ?
SUMO HTRF inh: 5; p-CIP stab down: -2; PHOSPHO1 block: 64*; NadD block: -12

What do the screens show for `COc1ccc(OC)c(-c2csc(NC(=O)COC(=O)C3CCC3)n2)c1`?
NadD block: 1

How did COc1ccc(C(=O)c2c(C(F)(F)F)oc3c2C(=O)c2ccccc2C3=O)cc1OC do in these assays?
SUMO HTRF inh: 22; p-CIP stab down: -17; PHOSPHO1 block: 82*; NadD block: 6

How did Cc1cccc(S(=O)(=O)c2c(N)n(/N=C/c3ccccc3)c3nc4ccccc4nc23)c1 do in these assays?
SUMO HTRF inh: 15; p-CIP stab down: -7; PHOSPHO1 block: -3; NadD block: 1

How did O=C(NC(c1ccc(Cl)cc1)c1cc(Cl)c2cccnc2c1O)c1cccnc1 (centres undefined) do in these assays?
SUMO HTRF inh: -12; p-CIP stab down: 10; PHOSPHO1 block: -5; NadD block: 47*

How did Cn1c(=O)n(C)c2cc([N+](=O)[O-])c(N3CCN(C(=O)c4ccc(F)cc4)CC3)cc21 do in these assays?
SUMO HTRF inh: -3; p-CIP stab down: -8; PHOSPHO1 block: 60*; NadD block: 5

Results for CCn1c(-c2ccccc2Cl)nn(CC(=O)Nc2ccccc2C)c1=S ?
SUMO HTRF inh: 13; p-CIP stab down: -6; PHOSPHO1 block: 100*; NadD block: 2

How did C#CCOCCOCCOCCNc1nc(N2CCN(C(=O)CCCCCCCCCCNC(=O)Cn3cc(C[C@@H](C)O)nn3)CC2)nc(N2CCN(C(=O)CCCCCCCCCCNC(=O)[C@@H]([C@H](C)CC)n3cc(CCCCCN)nn3)CC2)n1 do in these assays?
NadD block: 34*

How did CN1C(=S)SC(N(O)C(=O)Nc2cccc3ccccc23)C1(C)C (centres undefined) do in these assays?
SUMO HTRF inh: 29; p-CIP stab down: -7; PHOSPHO1 block: 63*; NadD block: -3

What do the screens show for `Cc1cccc(-n2c(CCn3nc(C)c([N+](=O)[O-])c3C)n[nH]c2=S)c1`?
SUMO HTRF inh: 5; p-CIP stab down: -5; PHOSPHO1 block: 97*; NadD block: -4

What do the screens show for `NS(=O)(=O)c1ccc(NC(=S)NC2CCCC2)cc1`?
SUMO HTRF inh: 5; p-CIP stab down: -11; PHOSPHO1 block: 81*; NadD block: -5

What do the screens show for `Cc1ccc(NC(=S)NNC(=O)Cn2nc([N+](=O)[O-])cc2C)cc1`?
SUMO HTRF inh: -27; p-CIP stab down: -2; PHOSPHO1 block: 96*; NadD block: -2

How did C#CCN(C[C@H]1[C@H](OC(=O)NC2CC2)[C@H](OC(=O)NC2CC2)C[C@H]2C(=O)N(c3ccccc3)C(=O)[C@@H]12)S(=O)(=O)c1ccc(C)cc1 do in these assays?
NadD block: -6

Results for COc1ccc(NC(=O)CCC(=O)N2CCC(c3ccccc3)=N2)cc1S(=O)(=O)N1CCCCC1 ?
NadD block: 7

Results for Cc1cccc(NC(=O)CN2C(=O)N/C(=C/c3cc(C)n(C(C)C)c3C)C2=O)c1 ?
SUMO HTRF inh: 0; p-CIP stab down: 2; PHOSPHO1 block: 5; NadD block: 34*

How did O=C(CSc1nc2ccccc2c(=O)n1Cc1ccc(Cl)cc1)NCc1cccs1 do in these assays?
SUMO HTRF inh: 9; p-CIP stab down: -16; PHOSPHO1 block: -9; NadD block: -3

What do the screens show for `COc1ccccc1CNc1nc(-c2cc(C)n(C)c2C)cs1`?
SUMO HTRF inh: 34; p-CIP stab down: -4; PHOSPHO1 block: -43; NadD block: 30*

What do the screens show for `Nc1ccc(Oc2cccc(Oc3ccc(N)cc3)c2)cc1`?
SUMO HTRF inh: -30; p-CIP stab down: 6; PHOSPHO1 block: -8; NadD block: 8

Results for Cn1cccc1/C=N/n1c(-c2ccc(Cl)cc2)n[nH]c1=S ?
SUMO HTRF inh: 13; p-CIP stab down: -10; PHOSPHO1 block: 66*; NadD block: 4

Results for Nc1c(C(=O)Nc2ccccc2)sc2nc3c(c(-c4ccco4)c12)CCC3 ?
SUMO HTRF inh: 47; p-CIP stab down: -23; PHOSPHO1 block: 87*; NadD block: 27

How did CCN(CC)CCn1c(=S)[nH]c2cc(Cl)ccc2c1=O do in these assays?
SUMO HTRF inh: 12; p-CIP stab down: -4; PHOSPHO1 block: 94*; NadD block: -6

How did Cc1ccc(-n2[nH]c(C)c(C=Nc3ccc(S(=O)(=O)Nc4nccs4)cc3)c2=O)cc1 do in these assays?
SUMO HTRF inh: 0; p-CIP stab down: -11; PHOSPHO1 block: 4
